For 40 molecules, outcome results are on record in PubChem BioAssay (Tox21).

The structures appear in SMILES notation. Results filed as inconclusive are left out. The source made the active and inactive calls. Calls follow the shape of the dose curve; as a rule, active = well fitted inhibition curve with a large enough effect in the signal ratio in the repeat runs (not every such curve was filed as active); inconclusive = weak or mixed curves, or effect the other way; inactive = no such curve, though single readings can be large or run the other way; the % refers to the signal ratio.

Vitamin D3 receptor (Homo sapiens), sequence (P11473 whole entry, looked up): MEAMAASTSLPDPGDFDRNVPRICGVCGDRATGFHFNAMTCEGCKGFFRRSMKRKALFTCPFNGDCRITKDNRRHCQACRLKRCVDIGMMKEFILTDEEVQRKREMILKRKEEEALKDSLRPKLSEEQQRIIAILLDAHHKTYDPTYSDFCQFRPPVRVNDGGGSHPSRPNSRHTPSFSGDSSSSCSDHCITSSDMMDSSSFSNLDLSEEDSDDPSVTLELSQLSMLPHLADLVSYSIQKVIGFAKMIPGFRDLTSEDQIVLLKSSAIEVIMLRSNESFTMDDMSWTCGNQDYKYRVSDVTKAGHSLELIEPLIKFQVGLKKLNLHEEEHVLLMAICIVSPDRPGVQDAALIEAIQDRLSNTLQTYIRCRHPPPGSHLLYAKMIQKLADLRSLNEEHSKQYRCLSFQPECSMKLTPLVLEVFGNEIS

This assay has as its target Vitamin D3 receptor (Homo sapiens) (UniProt P11473). Description: qHTS assay to identify small molecule antagonists of the vitamin D receptor (VDR) signaling pathway (AID 743223). The note with it: VDR-UAS-bla HEK293T, beta-lactamase FRET ratio, 16 h; series mostly up to 61 µM. The text has this:
U.S. Tox21 Program National Center for Advancing Translational Sciences [NCATS] NIH Chemical Genomics Center [NCGC] U.S. Environmental Protection Agency [EPA] National Institutes of Environmental Health Sciences [NIEHS] National Toxicology Program [NTP] U.S. Food and Drug Administration [FDA] Tox21 Assay Overview: The vitamin D receptor (VDR), a member of nuclear hormone receptor superfamily, plays a critical role in calcium homeostasis and bone metabolism. It is also involved in cell differentiation and growth, and thrombogenicity.
Tox21 Assay Protocol Summary: VDR-bla cells were dispensed at 2,000 cells/5 uL of assay medium per well into black wall/clear-bottom 1536-well plates using a Multidrop Combi (Thermo Fisher Scientific, Waltham, MA) dispenser. After the assay plates were incubated at a 37C and 5% CO2 for 4 h, 23 nL of compounds dissolved in DMSO, positive controls or DMSO only was transferred to the assay plate by a Pintool station (Kalypsys, San Diego, CA), followed by addition of 1 uL of 1alpha, 25-Dihydroxy Vitamin D3 (3 nM, final concentration in the wells) using a Bioraptr Flying Reagent Dispenser (FRD) workstation (Beckman Coulter, Indianapolis, IN). The plates were incubated at 37C and 5% CO2 for 16 h, and then 1 uL of LiveBLAzerTM B/G FRET substrate was added using a Bioraptr FRD. The plates were incubated at room temperature for 2 h and fluorescence intensity was measured by an Envision plate reader (PerkinElmer, Shelton, CT).
(In general: In qHTS, concentration-response curves come from the screen itself.)
In the case of `CC(C)c1cccc(O)c1`, the result was inactive.
Take `CC(CCO)CCCC(C)(C)O` (stereo not given): the outcome was inactive.
As for `CC(C)(C)N(CCO)CCO`, the outcome was inactive.
On to `CCCCCCCCCCCCCCCCCC(=O)OCCCCCCCCCCCCCC(C)C`, for which the result was inactive.
As for `O=Cc1ccccc1[N+](=O)[O-]`, the entry is “inactive”.
In the case of `CCCCCC[C@@H](CCC)C(=O)O`, the result was inactive.
The entry for `CC/C=C\CCCCO` is “inactive”; for `CCC(=O)Nc1cccc(N)c1` it is “inactive”.
Consider `CCCCc1ccc2cccc(S(=O)(=O)O)c2c1`, for which the result was inactive.
For `C1CCCCCCCCCCC1`, the result was inactive.
The entry for `CCN1CCN(c2cc3c(cc2F)c(=O)c(C(=O)O)cn3C2CC2)CC1` is “inactive”.
Take `CC(C)N1C(=O)c2ccccc2C1=O`: the outcome was inactive.
With `CC(=O)N[C@@H](CCC(N)=O)C(=O)O`, the result was inactive.
Take `NC(=O)Nc1nc2ccccc2[nH]1`: the outcome was inactive.
With `CCCCNc1ccccc1`, the result was inactive.
As to `CC12CCC(CC1=O)C2(C)C` (stereo not given), the result was inactive.
Turning to `CN1[C@@H]2CC[C@H]1CC(NC(=O)n1c(=O)[nH]c3ccccc31)C2` (stereo not given in full), the outcome was inactive.
Regarding `NCCN1CCNC1=O`, the outcome was inactive.
On to `O=[N+]([O-])c1ccc(CCO)cc1`, for which the outcome was inactive.
As for `COc1cc(O)cc(O)c1`, the outcome was inactive.
Consider `CCCc1ccccc1O`, for which the outcome was inactive.
As for `C(=C(c1ccccc1)c1ccccc1)c1ccccc1`, the entry is “inactive”.
With `COC(C(=O)O)c1ccccc1` (stereo not given), the outcome was inactive.
Regarding `CN(C)C(=O)Nc1ccccc1`, the outcome was inactive.
Turning to `NC(=O)CCCCC1CCSS1` (stereo not given), the outcome was inactive.
In the case of `COc1ccc(NC(C)=O)cc1`, the outcome was inactive.
As for `Cc1c(F)cc2c(=O)c(C(=O)O)cn3c2c1CCC3C` (stereo not given), the entry is “inactive”; as for `O=C(O)C1CCC1`, “inactive”.
Turning to `Cc1ccc(N)cc1[N+](=O)[O-]`, the outcome was inactive.
Take `NS(=O)(=O)c1cc(C2(O)NC(=O)c3ccccc32)ccc1Cl` (stereo not given): the result was inactive.
Turning to `Nc1cc(N)cc(C(=O)O)c1`, the outcome was inactive.
With `COc1ccc2cc(C=O)ccc2c1`, the outcome was inactive.
As for `COc1nc(C)nc(N)n1`, the entry is “inactive”; as for `C=CCSCC1Nc2cc(Cl)c(S(N)(=O)=O)cc2S(=O)(=O)N1` (stereo not given), “inactive”.
The entry for `C[C@H](O)C(=O)Nc1c(I)c(C(=O)NC(CO)CO)c(I)c(C(=O)NC(CO)CO)c1I` is “inactive”; for `CCCCCCOC(=O)c1ccccc1O` it is “inactive”; for `Nc1ccc2cc(S(=O)(=O)O)ccc2c1` it is “inactive”.
Take `O=C1OC(=O)c2cc([N+](=O)[O-])ccc21`: the outcome was inactive.
With `CC(C)COC(=O)C(C)C`, the outcome was inactive.
For the molecule `Cc1onc(-c2ccccc2)c1-c1ccc(S(N)(=O)=O)cc1`, the result was inactive.
